In all, about 69,000 compounds went through this assay and about 1,000 (1.4%) showed an effect of 50% or more. This excerpt belongs to a sample that is enriched for strong results.
Tested on: Leishmania donovani
Assay: Leishmania intramacrophage assay
Assay type: functional, organism-based
Set-up: scale not given: in the data most compounds retested in dose-response had high values

Compound | Percent Effect (30.3 µM, […]) [%] | Percent Effect (30 µM, 30.03 µM) [%]
O=C(c1cnn2c1OCCC2)N1CCC(Cc2ccccc2)CC1 | -34.88 | 
CC(=O)N1CCC2(CC1)CC(C(C)C)=NO2 | -2.802 | 
Cn1cc(-c2nnn3c2COC(CNC(=O)c2cccs2)C3)cn1 (stereo not given) | 37.28 | 
CCC(Nc1nc(C)nc2onc(C)c12)c1cccs1 (stereo not given) | 50.11 | 
Cc1nccn1CCN(C)c1nc(-c2ccc(Cl)cc2)nc2c1CNC2 | 51.4 | 
COc1ccc(CN2C[C@@H](CN(C)C)[C@@H](CO)C2)cc1CN1CCCC1 | 7.971 | 
CC(c1ccco1)N(C(=O)Cn1nc2n(c1=O)CCCCC2)C1CC1 (stereo not given) | -5.38 | 
Cn1cccc1C(=O)N1CCC(c2nccn2Cc2ccncc2)CC1 | 6.64 | 
CC(=O)Nc1nc(C(=O)N2CCCC2c2noc(C(C)C)n2)cs1 (stereo not given) | -12.95 | 
Cc1ccc(CC(=O)NCC(O)c2ccc(Cl)cc2Cl)cn1 (stereo not given) | -16.89 | 
Cn1cc(C2CC(=O)NC23CCN(C(=O)Cc2ccccn2)CC3)cn1.O=C(O)C(F)(F)F (stereo not given) | 2.376 | 
CC(NCc1ccc(OCC(N)=O)cc1)c1ccc2c(c1)CCCC2 (stereo not given) | 72.53 | 
O=C1COc2c(cccc2C(=O)N2CCCC(n3cccn3)C2)N1 (stereo not given) | -19.69 | 
CCOCC1CN(C(=O)Cc2cccs2)Cc2ccnn2C1 (stereo not given) | 34.28 | 
COc1ccc(-c2cc(CNc3ncnc4c3CCNCC4)no2)cc1 | 66.16 | 
COC1COC2(CCN(C(=O)c3cocn3)CC2)C1 (stereo not given) | -1.503 | 
c1nc(CCNc2nc(C3CC3)nc3c2CCNCC3)c[nH]1 | 9.64 | 
CO[C@@H]1CCN(C(=O)c2cc(C)on2)C[C@@H]1Cc1ccccc1 | 52.23 | 
Cc1oncc1C(=O)N1CCC2(CCN(Cc3ccccn3)C2=O)C1 (stereo not given) |  | -19.39
CC(C)OCCC(=O)NS(=O)(=O)N1CCOc2ccccc21 | -11.14 | 
O=c1[nH]ncc(NCCOc2ccc3c(c2)CCC3)c1Cl | 53.95 | 
COc1c(CNCc2ccccc2-n2ccnc2)c(C)nn1C | -14 | 
Cc1nc(C2CCN(C(=O)c3cc(C4CC4)[nH]n3)CC2)no1 | 23.74 | 
Cc1nnc([C@@]23CCO[C@@H]2CCN(S(=O)(=O)c2cccnc2)C3)o1 | 17.24 | 

Compound | Percent Effect (30.3 µM, […]) [%] | Percent Effect (30 µM, 30.03 µM) [%]
Cc1nccn1CCN(C)c1nc(-c2cccnc2)nc2c1CCNC2 | 20.05 | 
Cc1nccn1Cc1nnc(C2CCN(c3ccncc3F)CC2)n1C | 4.988 | 
Cc1n[nH]c(SCCNC2CCN(c3nc4ccccc4s3)CC2)n1 | 6.253 | 
CCOC(=O)c1ccccc1NC(=O)CN(C)Cc1ccccc1Cl.O=C(O)C(=O)O | 23.74 | 
CN(CCC#N)C(=O)CN1CCCN(Cc2noc(C3CC3)n2)CC1 | 25.2 | 
O=C(CCc1ccco1)NS(=O)(=O)N1CCOc2ccccc21 | 39.68 | 
C/N=C1\c2cc3cc(OC)ccc3n2CCN1C.Cl | 10.14 | 
O=S(=O)(NCCc1c[nH]c2ccc(F)cc12)C1CCOCC1 | 23.05 | 
Cc1cc(C)c2ncc(C#N)c(NC3CCN(CC(N)=O)CC3)c2c1 | 5.1 | 
Cc1c(-c2cc(C(F)(F)F)nc(N3CCC(N)CC3)n2)cnn1C | 81.41 | 
O=C(O)C(F)(F)F.O=C(c1ccccc1)N1CCC[C@]2(C[C@@H](Oc3ncccc3F)CO2)C1 | -17.71 | 
COc1cccc(CN2CCCC3(CCN(C(=O)[C@H]4CCCO4)C3)C2)c1 (stereo not given in full) |  | 29.96
O=C(C1CCCO1)N1CCc2onc(-c3ccc(Cl)cc3)c2C1 (stereo not given) | -19.46 | 
Cc1nc(NCCSc2ccccn2)c2c(C)noc2n1 | 23.02 | 
Cc1cc(C(=O)NC2CC(=O)N(C(C)C)C2=O)c(C)n1C(C)C (stereo not given) | 19.34 | 
CC(=O)Nc1nc(CNc2ccccc2CCC(F)(F)F)cs1 | -4.538 | 
Cc1cc(OCCC(=O)NCc2ccc(F)cc2)nnc1C | -17.71 | 
O=C1CC(c2cccnc2)c2c(c(C(=O)O)cn2-c2cccc(F)c2)N1 (stereo not given) | 52.29 | 
CCCc1noc(C2CC(=O)N(C(C)(C)C)C2)n1 (stereo not given) | 13.52 | 
COC1COC2(CCN(C(=O)c3ccccc3F)CC2)C1 (stereo not given) | 35.35 | 
CN(C)c1ccnc(N2CCC(NCCOc3ccccc3)CC2)n1 | 79.37 | 
COc1ccc2c(c1)OCC(CNc1cc(N)nc(SC)n1)C2 (stereo not given) | 52.24 | 
O=C(O)C(F)(F)F.O=C(c1ccno1)N1CCO[C@@H]2CC(COCc3ccccn3)C[C@H]21 (stereo not given in full) | 6.888 | 
O=C(Cc1nc(-c2ccncc2)n[nH]1)NCCCN1CCOCC1 | 58.11 | 

Compound | Percent Effect (30.3 µM, […]) [%] | Percent Effect (30 µM, 30.03 µM) [%]
COc1ccccc1N1CC(NC(=O)c2cc(C(C)C)nn2C)CC1=O (stereo not given) | 57.19 | 
FC1(F)CCN(Cc2ccncc2)CC12CCN(c1cccnc1)C2.O=C(O)C(F)(F)F.O=C(O)C(F)(F)F.O=C(O)C(F)(F)F (stereo not given) | 38.61 | 
CCN(C)Cc1nc(-c2ccccc2NS(C)(=O)=O)oc1C | 2.546 | 
Cc1nc(N(C)C)nc(-c2cccc(-c3ccn(CCCF)n3)c2)c1C | -3.93 | 
CC(=O)N1CCC(c2cncc(N3CCC(O)C3)n2)CC1 (stereo not given) | 8.685 | 
COc1ccccc1N1CC(NC(=O)Cn2cc(C(C)C)nn2)CC1=O (stereo not given) | -4.218 | 
O=C(Cc1nc(-c2ccncc2)n[nH]1)N1CCOCC1 | -34.22 | 
OC(CNc1nc(C2CCCC2)nc2c1CCNCC2)C(F)(F)F (stereo not given) | 100.7 | 
COc1ccc(CN2C[C@@H](CN(C)C)[C@@H](CO)C2)cc1OC | 51.5 | 
Cc1nc(C)c(C)c(N2CCC(NCCOc3ccccc3)CC2)n1 | 58.55 | 
CC(=O)N1CCC(c2ccnc(Nc3cc(C(F)(F)F)ccn3)n2)C1 (stereo not given) | 43.14 | 
O=C(Cc1cccs1)NC1CCN(c2cccc(F)c2)CC1 |  | 26.53
CC(C)CN(Cc1ccsc1)C(=O)CCCn1cncn1 | 40.23 | 
c1ccc(OCCNCc2cccs2)nc1 | 46.82 | 
CCCN(CCOC)C(=O)c1cc(Cn2c(C)nc3ccccc32)[nH]n1 | 37.64 | 
CCS(=O)(=O)N1CCN(Cc2cccnc2)c2nc(C)ccc2C1.O=C(O)C(F)(F)F.O=C(O)C(F)(F)F | 32.81 | 
Cc1cc(N2CCC(N(C)C(=O)c3ccccc3)CC2)nc(C)n1 |  | 62.61
Cc1ncnc(NCC(C)N(C)c2ccccc2)c1C (stereo not given) | 57.28 | 
COc1cccc(-c2cccc(N3CCC(N[C@@H]4CCOC4)CC3)c2)c1 | 96 | 
Cc1noc(C)c1CN(C)C(=O)CCn1c(=O)n(C)c2ccccc21 | 50.75 | 
CCc1nc2c(NCC3COc4c(cccc4OC)C3)ncnc2o1 (stereo not given) | 45.88 | 
CSCCC(=O)NCc1cc2n(n1)CCCN(C1CCCCC1)C2 | -17.68 | 
CCCc1noc(C2CCN(S(=O)(=O)c3cccs3)CC2)n1 | 12.47 | 
CCN(CC)C(=O)c1ccn(COc2ccccc2)n1 |  | 25.56

Compound | Percent Effect (30.3 µM, […]) [%] | Percent Effect (30 µM, 30.03 µM) [%]
Cc1ccccc1CC1(CO)CCCN(c2ncnc3sccc23)C1 (stereo not given) | 67.14 | 
Cc1ccc(C(=O)N2CCC3(CCC(=O)N(CC(N)=O)C3)CC2)cc1 | -8.473 | 
Cc1nn(C)cc1-c1cc(C(F)(F)F)nc(NC2CCN(C)CC2)n1 | 7.809 | 
CC1CCN(C(=O)C(C)N2CCc3[nH]nc(C(F)(F)F)c3C2)CC1 (stereo not given) | 13.32 | 
CCOc1ccc(NC(=O)c2cnc(N3CCCC3)nc2C)cc1 |  | 16.9
CCS(=O)(=O)N1CCOC2(CCCN(c3ccc(C)nn3)C2)C1.O=C(O)C(F)(F)F (stereo not given) |  | 11.03
Cc1noc(CN(C)C(=O)c2n[nH]c(N)c2-c2ccccc2)n1 | -0.6486 | 
Cc1nn(C)c(C)c1-c1c(-c2ccccc2)ncn1[C@H](CO)C(=O)O | 46.15 | 
Cc1nc(COC(=O)c2cccnc2C)no1 | 42.97 | 
CC(C)Nc1nc2c(cc1C(=O)NCC1CC1)CCNCC2.O=C(O)C(F)(F)F.O=C(O)C(F)(F)F |  | 30.72
COc1cccc(C(O)CN2CCN(C(=O)CCC(C)C)CC2)c1 (stereo not given) | -26.89 | 
COc1ccc(CC(=O)N2CCC(c3n[nH]c(C4CC4)n3)CC2)cc1 | 20.62 | 
Cc1ccccc1OCC1CCCN(c2cc(N)nc(N)n2)C1 (stereo not given) | 98.85 | 
Cc1cccc(CN2CCc3ncnc(N4CCCC4)c3CC2)n1.O=C(O)C(F)(F)F | 43.68 | 
CCCOc1ccc(Cl)cc1CNc1ncnc2oc(C)nc12 | 22.92 | 
CC(C)c1noc(C2CCN(S(=O)(=O)c3cccs3)CC2)n1 | -2.602 | 
Cc1nc(C(C)Nc2ncnc3c2CCNCC3)c(C)s1 (stereo not given) | 9.224 | 
Nc1cc(N2CCCC(COc3ccc(F)cc3)C2)nc(N)n1 (stereo not given) | -15.02 | 
O=C(c1cccnc1)N1CCC2(CNS(=O)(=O)c3cnccc3O2)C1 (stereo not given) | 9.418 | 
CCn1nccc1CN(C)C(=O)Cn1nc(C)c(C)c1C | 6.99 | 
CCn1ccnc1CN(C)c1cc(C2CCCNC2)nc(C)n1 (stereo not given) | -6.202 | 
N#Cc1ccc(CN2C(=O)c3ccccc3CS2(=O)=O)cc1 | -16.87 | 
COCCC1(CNC(=O)NCC2CN(C)CCN2C)CCC1 (stereo not given) | 8.791 | 

Reference: ChEMBL document CHEMBL3988442, “University of Dundee, Small-Polar-MMV Screening Library” (2021)
